Measurements as given in PubChem BioAssay.

Test system: Plasmodium falciparum Sir2 (PF13_0152, Sir2A)
Experiment: pfSir2 binders on small-molecule microarrays, primary screen, biochemical, small-molecule microarray, 635 nm fluorescence (AID 1098);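 also: score merges spot fluorescence intensity with its signal-to-noise ratio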
Conditions: small-molecule microarray binding, fluorescence 635 nm; higher = more signal

| SMILES | composite z-score |
| --- | --- |
| CCOC(=O)C[C@H]1[C@H](OC(=O)c2ccc(-c3ccccc3)cc2)[C@@H](NC(=O)Cc2ccc(OC)cc2)c2cc(OCCCO)ccc2N1C(=O)c1ccc2ccccc2n1 | 0.042 |
| C=CC[C@@]1(C(=O)NCC(O)CO)N=C(c2ccc(OCCCO)cc2)O[C@@H]1c1ccccc1N=[N+]=[N-] (stereo partly specified) | 0.663 |
| CCCCC=C[C@@H](NC(=O)c1ccco1)c1ccccc1 | 0.276 |
| CC(C)(C)OC(=O)CC[C@@]1(C(=O)NCCN2CCOCC2)N=C(c2ccc(OCCCO)cc2)O[C@@H]1c1ccccc1 | 1.48 |
| CC(C)(C)N1CC=CC23O[C@@H]4C=CCOC(=O)[C@@H]4[C@H]2C(=O)N(CCCCCO)[C@@H]3C1=O (stereo partly specified) | 1.12 |
| COc1ccc(C(O)C2C=CC3C(=O)N(c4ccccc4)C(=O)C3N2Nc2ccc([N+](=O)[O-])cc2)cc1OCc1ccccc1 (stereo unspecified) | 1.4 |
| CN(C)C(=O)[C@]1(CCC(=O)OC(C)(C)C)N=C(c2ccc(OCCCO)cc2)O[C@@H]1c1ccccc1N=[N+]=[N-] | 1.44 |
| O=C1OCC=C[C@H]2OC34C=CCN(c5ccc6ccccc6c5)C(=O)[C@H]3N(CCCO)C(=O)[C@@H]4[C@@H]12 (stereo partly specified) | 1.17 |
| COC(=O)c1c(CC[C@@H](CO)NC(=O)N[C@@H](Cc2ccccc2)Cn2cc(C3(O)CCCCC3)nn2)oc(C(C)=O)c1C(=O)OC | 0.893 |
| C=CCOC(=O)[C@H]1[C@@H]2C(=O)O[C@@H](c3ccccc3)[C@@H](c3ccccc3)N2[C@@H](c2ccc(OCCOC(=O)[C@@H]3C[C@@H]4C(=O)NCC(=O)N4[C@@H]3c3ccc(O)cc3)cc2)[C@]12C(=O)Nc1ccccc12 | 1.24 |
| [N-]=[N+]=NCc1ccccc1[C@H]1OC(c2ccc(OCCCO)cc2)=N[C@@]1(CCS(=O)(=O)c1ccccc1)C(=O)N1CCOCC1 | 1.26 |
| N[C@@H](Cc1ccccc1)Cn1cc(-c2ccccc2)nn1 | -0.334 |
| CC(C)CNC(=O)[C@@]1(c2ccc([N+](=O)[O-])cc2)CC(=O)N(CC23CC4CC(CC(C4)C2)C3)[C@@H]1c1ccc(CO)cc1I | 1.13 |
| O=C(CCN1CCOCC1)c1cccc(O)c1 | 1.63 |
| COC(=O)C(CC#Cc1ccc2c(c1)[C@]1(C(=O)N2)[C@H](c2ccc(OCCO)cc2)N2[C@H](c3ccccc3)[C@H](c3ccccc3)OC(=O)[C@H]2[C@@H]1C(=O)NC[C@H](O)c1ccccc1)C(=O)OC | 1.62 |
| C#CCN(C(/C=C/c1ccccc1)CO)C(C(=O)O)c1ccccc1 (stereo unspecified) | -0.211 |
| COc1ccc(C(=O)Nc2cccc(CN3C(=O)[C@@]4(O[C@@H](CCn5cc(CCO)nn5)[C@H]([Si](C)(C)c5ccc(OC)cc5)[C@H]4C)c4ccccc43)c2)cc1 | 0.758 |
| O=C(CS)NCCCCCCNC(=O)[C@@H]1C[C@@H]2C(=O)N3CCC[C@H]3C(=O)N2[C@@H]1c1ccc(O)cc1 | 0.425 |

| SMILES | composite z-score |
| --- | --- |
| CCCNC(=O)[C@@]1(c2ccc([N+](=O)[O-])cc2)CC(=O)N(CC23CC4CC(CC(C4)C2)C3)[C@@H]1c1ccc(CO)cc1 | 0.814 |
| CC(C)c1ccc(NN2C(C(O)c3c(F)cccc3Cl)C=CC3C(=O)N(c4ccccc4)C(=O)C32)cc1 (stereo unspecified) | 0.683 |
| COc1ccc([Si](C)(C)[C@@H]2[C@@H](CCn3cc([C@H](O)c4ccccc4)nn3)O[C@]3(C(=O)N(Cc4ccc(N5C(=O)c6cccc7cccc5c67)cc4)c4ccccc43)[C@H]2C)cc1 | 0.286 |
| [N-]=[N+]=Nc1ccccc1C[C@]1(C(=O)NCCN2CCOCC2)N=C(c2ccc(OCCCO)cc2)O[C@H]1c1ccccc1 | 1.09 |
| COC(=O)C[C@@H]1C[C@H](C)[C@]2(O1)C(=O)N(Cc1ccccc1)c1ccc(NC(C)=O)cc12 | 0.0968 |
| Cc1ccc([C@H]2C(C(=O)O)=C[C@@H](C)N2S(=O)(=O)c2ccc(C)cc2)cc1 | 1.23 |
| O=C1O[C@H](c2ccccc2)[C@H](c2ccccc2)N2[C@H]1[C@@H](C(=O)O)[C@]1(C(=O)Nc3ccc(C#CC4=CCCCC4)cc31)[C@H]2c1ccc(OCCO)cc1 | 1.43 |
| C=CC(=C)C1=CCO[C@@H]1[C@H]1CCCN1S(=O)(=O)c1ccccc1[N+](=O)[O-] | 0.487 |
| CCC(CC)C(O)C1C=CC2C(=O)N(c3ccccc3)C(=O)C2N1Nc1ccc(C#N)cc1 (stereo unspecified) | 0.82 |
| CC(C)N1C(=O)c2ccccc2[C@@H](C(=O)NCCCN(C)C)[C@@H]1c1ccc(CO)cc1 | 1.31 |
| COC(=O)[C@@]1(Cc2ccc(F)cc2)[C@H]2c3cc(C(=O)N4CCCC4)n(Cc4cccc5ccccc45)c3C[C@H]2CN1C(=O)c1ccccc1 | 1.53 |
| CCOC(=O)[C@H]1C/C=C/C[C@H](C(=O)OCC)C(=O)O[C@H]2[C@@H](OC)O[C@H](CO)[C@@H](OC(=O)Nc3ccc4c(c3)OCO4)[C@@H]2OC1=O | 0.353 |
| COCC(=C=CC[C@@H](O)c1ccc(CO)o1)CCO | 0.772 |
| Cc1cc(C)c(C(O)C2C=CC3C(=O)N(c4ccccc4)C(=O)C3N2Nc2ccc(C#N)cc2)c(C)c1 (stereo unspecified) | 0.586 |
| COc1ccc(C#Cc2ccc3c(c2)[C@]2(C(=O)N3)[C@H](c3ccc(O)cc3)N3[C@H](c4ccccc4)[C@H](c4ccccc4)OC(=O)[C@H]3[C@@H]2C(=O)N2CCCCCCC2)cc1 | 1.39 |
| O=C1C2C=CC(C(O)c3ccc(F)cc3)N(Nc3ccccc3)C2C(=O)N1c1ccccc1 (stereo unspecified) | 1.44 |
| COc1cc2c(cc1OC)CN(C(=O)[C@@H]1[C@H]3C(=O)O[C@H](c4ccccc4)[C@H](c4ccccc4)N3[C@H](c3ccccc3OCCO)[C@@]13C(=O)Nc1ccc(C#CCNC(N)=O)cc13)CC2 | 1.58 |
| Cc1ccc(F)cc1S(=O)(=O)N[C@@H]1CCN(Cc2ccc(-c3ccccc3)cc2)C1 | 0.293 |
